# Assay outcomes (PubChem BioAssay)
# Mtb FBA inh – Mtb fructose-bisphosphate aldolase inhibition. P9WQA3. purified M. tuberculosis FBA, fluorescence read-out. inhibition, % at 1 µM. 360,000 compounds, 2.3% hits;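 also: 0% = vehicle and 100% = reference inhibitor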
# Target sequence (P9WQA3 whole entry, looked up): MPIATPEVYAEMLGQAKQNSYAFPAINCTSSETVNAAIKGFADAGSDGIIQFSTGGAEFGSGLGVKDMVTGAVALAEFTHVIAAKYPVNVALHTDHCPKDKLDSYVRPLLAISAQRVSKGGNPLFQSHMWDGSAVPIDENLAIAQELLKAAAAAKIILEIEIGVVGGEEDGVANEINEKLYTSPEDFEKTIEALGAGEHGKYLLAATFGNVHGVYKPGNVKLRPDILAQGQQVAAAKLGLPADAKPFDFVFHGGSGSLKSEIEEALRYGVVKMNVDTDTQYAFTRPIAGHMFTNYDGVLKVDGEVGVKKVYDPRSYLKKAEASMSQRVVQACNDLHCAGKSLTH
# GDH-TPI counter-1 – inhibits GDH-TPI coupling enzymes, artifact for Mtb FBA screen; GDH-TPI coupled enzyme counterscreen, NADH absorbance; inhibition, % at 4.8 µM; 360,000 compounds, 1.2% hits; AID 588335; in the data active = inhibition above about 30%;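 also: 0% = DMSO wells and 100% = wells lacking the enzyme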
# PrPC surface inh – reduces human prion protein on the cell surface; P04156; cell surface PrPC, TR-FRET read-out; inhibition, % at 13.8 µM; 370,000 compounds, 0.43% hits; AID 720596; in the data active = inhibition above about 24%; also: 0% = median of the test wells and 100% = reference compound wells
# TcdB GH inh – blocks C. difficile toxin B glycohydrolase activity | AID 652162 | inhibition, % at 9.99 µM | P18177 | TcdB glycohydrolase enzymatic assay, plate reader | 350,000 compounds, 0.24% hits; in the data active = inhibition above about 10%
# Yp Topo-I inh – Y. pestis Topo-I inhibition via cleavage products | 360,000 compounds, 0.064% hits | activity, % at 10 µM | AID 504884 | Y. pestis Topo-I cleavage product accumulation, plate reader; in the data active = activity above about 50%, passing the limit was not always enough
# Mtb FBA inh conf – Mtb FBA inhibition, confirmed; shares compounds with Mtb FBA inh; purified M. tuberculosis FBA, fluorescence read-out; inhibition, % at 1 µM; 5,600 compounds, 78% hits;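 also: 0% = vehicle wells and 100% = reference inhibitor wells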
# GDH-TPI counter-2 – inhibits GDH-TPI coupling enzymes, flagging Mtb FBA hits. shares compounds with Mtb FBA inh. AID 652141. GDH-TPI coupled enzyme counterscreen, fluorescence. inhibition, % at 1 µM. 5,600 compounds, 81% hits; in the data active = inhibition above about 10%
# GDH-TPI dose – GDH-TPI dose response counter-screen for Mtb FBA. 170 compounds, 79% hits. GDH-TPI coupled enzyme assay, fluorescence, artifact counterscreen. shares compounds with Mtb FBA inh. IC50, µM; call rule not given here
# The depositor's hits bear a star; ? = inconclusive; . = no result given; + = active, no number. An excerpt weighted towards active compounds, which were near 3.2% of everything screened. Rule as the data show it, unless noted: active = inhibition above about 27%; inactive = the rest.
SMILES,Mtb FBA inh,GDH-TPI counter-1,PrPC surface inh,TcdB GH inh,Yp Topo-I inh,Mtb FBA inh conf,GDH-TPI counter-2,others
CC(C)NC(=O)N(C)C[C@H]1OCCCC[C@@H](C)Oc2ccc(NS(=O)(=O)c3ccc(F)cc3)cc2C(=O)N([C@H](C)CO)C[C@@H]1C,.,.,.,-0.9,.,.,.,
C[C@@H]1CN([C@@H](C)CO)C(=O)Cc2cc(NC(=O)Nc3cccc4ccccc34)ccc2O[C@H]1CN(C)C(=O)Nc1ccc2c(c1)OCO2,.,.,.,0.5,.,.,.,
O=C(Nc1ccc2oc(-c3ccccc3F)nc2c1)c1ncn[nH]1,37.2*,12.9,1.4,.,3.0,158.5*,143.4*,
O=C(NC1CCCC1)c1cc2c(ccc3ccccc32)o1,40.4*,-2.6,6.6,.,13.6,107.2*,79.8*,
O=C1C=C(O)c2cccc(O)c2C1=O,-1.1,8.8,-10.9,-7.6,-4.4,.,.,
O=C(C1CCN(S(=O)(=O)N2CCOCC2)CC1)N1CCN(c2ccc(F)cc2)CC1,-2.6,-15.5,9.2,-2.1,-2.0,.,.,
Cc1cc(OCC(=O)N2CCC[C@@H]2C(=O)O)c2c(C)c(C)c(=O)oc2c1,83.7*,8.3,0.1,5.5,-0.2,122.6*,97.5*,
COc1ccc(-c2ccc(CCC(=O)O)n2CC2CCCO2)cc1 (configuration not stated),32.5*,10.7,-0.8,0.1,-8.3,+,144.1*,
Nc1c(C(=O)NCc2ccco2)c2nc3ccccc3nc2n1Cc1ccc(F)cc1,58.5*,23.9,-2.1,.,16.9,37.8*,36.9*,
O=C(Nc1cccnc1)c1ccc(-c2ccccc2)cc1,10.9,0.9,10.2,0.6,-4.7,.,.,
COc1ccc2c(c1)CCc1cc(C(=O)N3CCN(c4ccc(N5CCOCC5)nn4)CC3)sc1-2,40.5*,34.1*,.,.,29.8,+,195.2*,
O=C(C[C@@H]1CC[C@@H]2[C@H](COC[C@@H](O)CN2Cc2nccs2)O1)NCc1ccccc1,.,.,.,-0.9,.,.,.,
COc1cccc(C(=O)Oc2ccc3ccc(=O)oc3c2)c1,58.6*,15.2,-4.4,-2.4,-5.8,153.9*,140.5*,
CCCN(C)C[C@H]1OCCCC[C@H](C)Oc2ccc(NS(=O)(=O)c3ccc(OC)cc3)cc2C(=O)N([C@@H](C)CO)C[C@H]1C,.,.,.,0.6,.,.,.,
COc1ccc2c3c([nH]c2c1)[C@@H](CO)N(C(=O)CC1CC1)CC31CN(C(=O)CC2CC2)C1,.,.,.,1.2,.,.,.,
CCC(C)n1c(O)c(C=NCc2cccnc2)c(=O)[nH]c1=S (configuration not stated),-1.7,29.8,5.4,1.4,6.5,.,.,
CC(C)NC(=O)N(C)C[C@@H]1Oc2ccc(N(C)C)cc2CC(=O)N([C@H](C)CO)C[C@H]1C,.,.,.,-8.2,.,.,.,
CCN1CCN(C(=O)c2cc3c(-c4ccc(Cl)cc4)nn(C)c3s2)CC1,15.7,18.8,1.1,-1.7,17.5,.,.,
O=C(N/N=C/c1c(O)n(CCc2ccccc2)c(=O)[nH]c1=O)c1ccccc1O,14.1,20.2,3.1,0.4,15.7,.,.,
CCCCn1nc2cc(C(=O)NCC3CC3)ccc2c1OCC,87.7*,6.9,1.8,1.3,-8.8,144.1*,116.0*,
S=C(c1ccc(OCc2ccccc2)cc1)N1CCCC1,30.4*,10.4,-1.9,1.4,10.5,12.1,0.3,GDH-TPI dose=>10
O=C(C[C@H]1C[C@H]2c3cc(NS(=O)(=O)c4ccc(F)cc4)ccc3O[C@H]2[C@@H](CO)O1)NCc1cc(F)ccc1F,.,.,.,-1.2,.,.,.,
CC(C)C#Cc1ccc2c(c1)O[C@H](CN(C)C(=O)Cc1ccccn1)[C@H](C)CN([C@H](C)CO)S2(=O)=O,.,.,.,0.1,.,.,.,
CCN(CCCNC(=O)CNC(=O)c1nn(-c2ccc(OC)c(OC)c2)c(=O)c2ccccc12)c1ccccc1,27.1*,3.0,3.1,-0.6,13.1,188.6*,156.0*,
Cc1ccc(CN2CC(C(=O)Nc3ccc4c(C)cc(=O)oc4c3)CC2=O)cc1 (configuration not stated),89.3*,16.1,-0.6,.,17.1,95.9*,74.2*,
SMILES,Mtb FBA inh,GDH-TPI counter-1,PrPC surface inh,TcdB GH inh,Yp Topo-I inh,Mtb FBA inh conf,GDH-TPI counter-2,others
O=C1c2ccccc2C(=O)N1c1nc2nccc(-c3ccccc3)n2n1,32.4*,7.9,-2.2,.,2.0,31.3*,35.3*,
O=C(C[C@@H]1CC[C@H](NC(=O)Nc2ccc(F)cc2)[C@@H](CO)O1)NCc1ccccn1,.,.,.,0.2,.,.,.,
O=C(C[C@H]1CC[C@@H]2[C@H](COC[C@@H](O)CN2Cc2ccc(F)cc2)O1)NCc1ccncn1,.,.,.,0.3,.,.,.,
Cc1ccccc1CC(=O)Nc1ccc2c(c1)c(=O)n(C)n2-c1ccccc1F,104.4*,12.6,3.2,0.8,13.7,82.1*,72.4*,
CC(=O)N1CC2(C1)[C@H](c1ccc(-c3ccc(F)cc3)cc1)[C@@H](CO)N2C(C)=O,.,.,.,0.5,.,.,.,
COc1ccc(NC(=O)N(C)C[C@@H]2Oc3c(NC(=O)Nc4cccc5ccccc45)cccc3C(=O)N([C@@H](C)CO)C[C@@H]2C)cc1,.,.,.,-0.2,.,.,.,
O=C(N/N=C/c1cccc(O)c1)c1ccc(-n2cnnn2)cc1,1.1,13.4,-5.8,-1.2,-2.6,.,.,
Nc1c(C(=O)Nc2ccccc2)sc2nc(N3CCOCC3)c3c(c12)CCCC3,51.4*,22.1,0.0,1.7,4.3,158.1*,159.9*,
COc1ccc(CN2CCC(CNC(=O)NCc3ccccc3)CC2)cc1,.,.,-11.4,.,.,.,.,
CC(=NCc1cccc(Cl)c1)c1nc(-c2ccco2)oc1O,-3.4,33.6*,20.2,.,7.2,.,.,
CN(C)S(=O)(=O)c1ccc(C(=O)Nc2nnc(-c3cccs3)o2)cc1,2.8,12.3,-2.4,0.6,-2.2,.,.,
O=C(NCCCN1CCCC1=O)c1cc(S(=O)(=O)N2CCN(c3ccccc3)CC2)ccc1Cl,9.4,-4.0,-3.4,-0.7,7.8,.,.,
C[C@@H]1CN([C@@H](C)CO)C(=O)c2cccc(NC(=O)NC3CCCCC3)c2O[C@@H]1CN(C)S(C)(=O)=O,.,.,.,-0.1,.,.,.,
CC(C)CC(c1nnnn1C(C)C)N1CCN(c2cccc(Cl)c2)CC1 (configuration not stated),42.4*,-4.5,-2.0,.,?,+,+,
Cc1ccccc1S(=O)(=O)N1C[C@@H](O)COC[C@H]2O[C@H](CC(=O)N3CCCCC3)CC[C@@H]21,.,.,.,0.5,.,.,.,
CCOC(=O)Cc1cc(=O)n2[nH]c(-c3ccccc3)c(-c3ccccc3)c2n1,42.8*,3.8,3.9,0.9,1.5,80.5*,67.0*,
CN(C)CCCNC(=O)C[C@H]1CC[C@@H]2[C@H](COc3ccc(NS(C)(=O)=O)cc3C(=O)N2C)O1,.,.,.,1.2,.,.,.,
CCOC(=O)C1CCCN(C(=O)c2cc3cc4ccc(OC)cc4nc3o2)C1 (configuration not stated),92.1*,22.8,.,.,16.8,55.1*,32.1*,
NC(=O)COc1ccc2cc(-c3ccccc3)c(=O)oc2c1,+,30.8*,-14.1,1.8,4.6,.,.,
O=C(O)CCc1nn2c3ccccc3n(Cc3ccccc3F)c2nc1=O,36.9*,5.0,0.2,1.8,10.9,110.0*,86.5*,
Fc1ccc2[nH]c3c(Cl)ncnc3c2c1,40.2*,0.3,4.1,0.3,-2.5,163.7*,157.9*,
N#Cc1c(C(F)(F)F)cc(-c2ccco2)nc1SCc1ccccn1,18.6,12.7,-11.1,.,5.5,.,.,
